Whole data set: some 16,000 sequences, median “rpm ratio (pull-down/input)” near 0.5, cut for the highest 2% near 5.5. For the sample, the highest values were picked, then their nearest neighbours and some sequences at random.

This experiment has as its target T1, MBP-FoxP3dN (Mus musculus, UniProt Q99JB6 188-423).
T1 sequence: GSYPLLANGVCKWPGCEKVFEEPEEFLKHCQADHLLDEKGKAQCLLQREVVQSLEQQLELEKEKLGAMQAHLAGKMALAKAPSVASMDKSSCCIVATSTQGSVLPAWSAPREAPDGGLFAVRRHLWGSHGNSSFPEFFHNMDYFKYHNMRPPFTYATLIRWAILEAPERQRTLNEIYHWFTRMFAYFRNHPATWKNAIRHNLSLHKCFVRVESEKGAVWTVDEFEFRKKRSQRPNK
In words: PD-seq (MBP pull-down with sequencing); 20 mM Tris-HCl pH 7.5, 100 mM NaCl, 1.5 mM MgCl2, 0.4 uM protein, 0.1 uM dsDNA library, 30 min, room temperature, amylose pull-down; high values mean tight binding. As to conditions: protein: recombinant; tags: His6-MBP; chain copies: 2; dsDNA, one strand shown. In a few lines:
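Protein and DNA were mixed at 0.4 µM and 0.1 µM and held for 30 min at room temperature in Tris pH 7.5 buffer with NaCl and MgCl2; the protein was a His6-MBP-tagged, N-terminally truncated mouse FoxP3 or FoxP1 fragment from E. coli, and the DNA a Klenow-filled double-stranded degenerate library. Amylose resin captured the complexes, which were washed three times. Binding is read as reads-per-million enrichment of pull-down versus input after Illumina sequencing, with replicates pooled.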
Turning to “GATGATTGTTCTCCCAGCTGATGAATTTTGGGCATCGAGTAAACAAATTTTCCTAATCTTTCTGTTCAAGCGCCATCTAC”, the binding signal was 0.782 RPM ratio (pull-down/input). Turning to “GATGATTGTTCTCCCAGCTGATGAATTTGCATTTTCGAGTAAACAAATTTTCCTAATCTTTCTGTTCAAGCGCCATCTAC”, the binding signal was 5.38 RPM ratio (pull-down/input).

Take “GATGATTGTTCTCCCAGCTGATGAATTTTGCTTGTCGAGTAAACAAATTTTCCTAATCTTTCTGTTCAAGCGCCATCTAC”: the binding signal is 5.89 RPM ratio (pull-down/input). In the case of “GATGATTGTTCTCCCAGCTGATGAATTATTCAACTCGAGTAAACAAATTTTCCTAATCTTTCTGTTCAAGCGCCATCTAC”, the binding signal is 0.381 RPM ratio (pull-down/input).

In the case of “GATGATTGTTCTCCCAGCTGATGAATTTGACTTTTCGAGTAAACAAATTTTCCTAATCTTTCTGTTCAAGCGCCATCTAC”, the binding signal is 0.49 RPM ratio (pull-down/input). As to “GATGATTGTTCTCCCAGCTGATGAATTGGGGGAGTCGAGTAAACAAATTTTCCTAATCTTTCTGTTCAAGCGCCATCTAC”, the binding signal is 0.355 RPM ratio (pull-down/input). For “GATGATTGTTCTCCCAGCTGATGAATTCTTCGCATCGAGTAAACAAATTTTCCTAATCTTTCTGTTCAAGCGCCATCTAC”, the binding signal was 0.708 RPM ratio (pull-down/input). For “GATGATTGTTCTCCCAGCTGATGAATTAGTTGTCTCGAGTAAACAAATTTTCCTAATCTTTCTGTTCAAGCGCCATCTAC” the value was 5.87 RPM ratio (pull-down/input).

On to “GATGATTGTTCTCCCAGCTGATGAATTTCAACGGTCGAGTAAACAAATTTTCCTAATCTTTCTGTTCAAGCGCCATCTAC”, for which the binding signal is 0.241 RPM ratio (pull-down/input). With “GATGATTGTTCTCCCAGCTGATGAATTAACAACTTCGAGTAAACAAATTTTCCTAATCTTTCTGTTCAAGCGCCATCTAC”, the binding signal is 0.722 RPM ratio (pull-down/input). In the case of “GATGATTGTTCTCCCAGCTGATGAATTGCGCCTTTCGAGTAAACAAATTTTCCTAATCTTTCTGTTCAAGCGCCATCTAC”, the binding signal was 6.82 RPM ratio (pull-down/input). As to “GATGATTGTTCTCCCAGCTGATGAATTCAGTTCGTCGAGTAAACAAATTTTCCTAATCTTTCTGTTCAAGCGCCATCTAC”, the binding signal was 0.758 RPM ratio (pull-down/input).

In the case of “GATGATTGTTCTCCCAGCTGATGAATTACTCCAGTCGAGTAAACAAATTTTCCTAATCTTTCTGTTCAAGCGCCATCTAC”, the binding signal was 0.213 RPM ratio (pull-down/input). Turning to “GATGATTGTTCTCCCAGCTGATGAATTGGAGTACTCGAGTAAACAAATTTTCCTAATCTTTCTGTTCAAGCGCCATCTAC”, the binding signal was 0.523 RPM ratio (pull-down/input). Turning to “GATGATTGTTCTCCCAGCTGATGAATTTTCTTGCTCGAGTAAACAAATTTTCCTAATCTTTCTGTTCAAGCGCCATCTAC”, the binding signal was 0.298 RPM ratio (pull-down/input).

“GATGATTGTTCTCCCAGCTGATGAATTTGGCCATTCGAGTAAACAAATTTTCCTAATCTTTCTGTTCAAGCGCCATCTAC”: the binding signal was 4.06 RPM ratio (pull-down/input). Consider “GATGATTGTTCTCCCAGCTGATGAATTTTTTTGCTCGAGTAAACAAATTTTCCTAATCTTTCTGTTCAAGCGCCATCTAC”, for which the binding signal was 0.366 RPM ratio (pull-down/input). On to “GATGATTGTTCTCCCAGCTGATGAATTGCCTTTTTCGAGTAAACAAATTTTCCTAATCTTTCTGTTCAAGCGCCATCTAC”, for which the binding signal is 1.02 RPM ratio (pull-down/input). Regarding “GATGATTGTTCTCCCAGCTGATGAATTCGTGTTGTCGAGTAAACAAATTTTCCTAATCTTTCTGTTCAAGCGCCATCTAC”, the binding signal was 2.75 RPM ratio (pull-down/input). The figure for “GATGATTGTTCTCCCAGCTGATGAATTTAGCAGCTCGAGTAAACAAATTTTCCTAATCTTTCTGTTCAAGCGCCATCTAC” is 1.72 RPM ratio (pull-down/input). In the case of “GATGATTGTTCTCCCAGCTGATGAATTCTGTATCTCGAGTAAACAAATTTTCCTAATCTTTCTGTTCAAGCGCCATCTAC”, the binding signal was 4.93 RPM ratio (pull-down/input).

With “GATGATTGTTCTCCCAGCTGATGAATTGCGGCATTCGAGTAAACAAATTTTCCTAATCTTTCTGTTCAAGCGCCATCTAC”, the binding signal is 7.34 RPM ratio (pull-down/input). The figure for “GATGATTGTTCTCCCAGCTGATGAATTCCACCCGTCGAGTAAACAAATTTTCCTAATCTTTCTGTTCAAGCGCCATCTAC” is 0.242 RPM ratio (pull-down/input); for “GATGATTGTTCTCCCAGCTGATGAATTCCGAACTTCGAGTAAACAAATTTTCCTAATCTTTCTGTTCAAGCGCCATCTAC” it is 0.253 RPM ratio (pull-down/input); for “GATGATTGTTCTCCCAGCTGATGAATTCTTTTGGTCGAGTAAACAAATTTTCCTAATCTTTCTGTTCAAGCGCCATCTAC” it is 0.31 RPM ratio (pull-down/input). For “GATGATTGTTCTCCCAGCTGATGAATTCTTTTATTCGAGTAAACAAATTTTCCTAATCTTTCTGTTCAAGCGCCATCTAC”, the binding signal is 0.35 RPM ratio (pull-down/input). For “GATGATTGTTCTCCCAGCTGATGAATTTTTTGATTCGAGTAAACAAATTTTCCTAATCTTTCTGTTCAAGCGCCATCTAC” the value was 0.323 RPM ratio (pull-down/input). Take “GATGATTGTTCTCCCAGCTGATGAATTCAATTGATCGAGTAAACAAATTTTCCTAATCTTTCTGTTCAAGCGCCATCTAC”: the binding signal is 1.07 RPM ratio (pull-down/input).

On to “GATGATTGTTCTCCCAGCTGATGAATTCGTATGCTCGAGTAAACAAATTTTCCTAATCTTTCTGTTCAAGCGCCATCTAC”, for which the binding signal was 2.01 RPM ratio (pull-down/input).

On to “GATGATTGTTCTCCCAGCTGATGAATTATGTTTCTCGAGTAAACAAATTTTCCTAATCTTTCTGTTCAAGCGCCATCTAC”, for which the binding signal was 4.18 RPM ratio (pull-down/input). Turning to “GATGATTGTTCTCCCAGCTGATGAATTCTTGCATTCGAGTAAACAAATTTTCCTAATCTTTCTGTTCAAGCGCCATCTAC”, the binding signal was 6.02 RPM ratio (pull-down/input).

In the case of “GATGATTGTTCTCCCAGCTGATGAATTGACTCCCTCGAGTAAACAAATTTTCCTAATCTTTCTGTTCAAGCGCCATCTAC”, the binding signal was 0.386 RPM ratio (pull-down/input). For the sequence “GATGATTGTTCTCCCAGCTGATGAATTGTTGACATCGAGTAAACAAATTTTCCTAATCTTTCTGTTCAAGCGCCATCTAC”, the binding signal is 5.72 RPM ratio (pull-down/input).

These data come from article PMC12820563, “FoxP3 forms a head-to-head dimer in vivo and stabilizes its multimerization on adjacent microsatellites”.
